Screens deposited in PubChem by Buhrlage Lab, Dana-Farber Cancer Institute and Novartis Institutes for BioMedical Research (Cambridge, Mass).
USP8 inh: inhibitors of human USP8 deubiquitinase; purified USP8, Ub-rhodamine cleavage fluorescence, 30 min; P40818; AID 1645853; 4.2% of 47,000 active; inhibition, % at 20 µM
USP17 block: blocks human USP17 ubiquitin-rhodamine cleavage | A8MUK1 | purified USP17, Ub-rhodamine cleavage fluorescence, 3 h | inhibition, % at 50 µM | 6.5% of 47,000 active | AID 1645855
Target sequence (A8MUK1 whole entry, looked up): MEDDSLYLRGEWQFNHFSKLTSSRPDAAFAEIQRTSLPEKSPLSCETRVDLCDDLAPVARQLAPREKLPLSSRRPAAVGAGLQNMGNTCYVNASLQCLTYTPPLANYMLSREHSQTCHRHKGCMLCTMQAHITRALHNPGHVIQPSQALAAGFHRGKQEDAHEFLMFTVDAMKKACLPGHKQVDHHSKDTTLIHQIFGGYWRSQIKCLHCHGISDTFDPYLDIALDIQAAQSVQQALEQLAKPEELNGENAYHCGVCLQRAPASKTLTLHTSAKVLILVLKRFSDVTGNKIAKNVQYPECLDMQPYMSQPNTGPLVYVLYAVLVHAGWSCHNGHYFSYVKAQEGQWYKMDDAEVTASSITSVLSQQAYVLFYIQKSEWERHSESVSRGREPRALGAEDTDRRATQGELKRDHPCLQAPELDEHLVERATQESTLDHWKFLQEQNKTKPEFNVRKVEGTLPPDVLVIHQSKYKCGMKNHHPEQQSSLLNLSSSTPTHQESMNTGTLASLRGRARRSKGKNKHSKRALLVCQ
USP30 block: inhibitors of human USP30 deubiquitinase. Q70CQ3. purified USP30, Ub-rhodamine cleavage fluorescence. inhibition, % at 25 µM. 5.3% of 47,000 active. AID 1645860
OTUD3 block: blocks human OTUD3 ubiquitin-rhodamine cleavage; Q5T2D3; purified OTUD3, Ub-rhodamine fluorescence, 2 h; inhibition, % at 25 µM; 0.7% of 47,000 active; AID 1645858
USP28 inh: blocks human USP28 ubiquitin-rhodamine cleavage; AID 1645857; 3% of 47,000 active; Q96RU2; inhibition, % at 25 µM; purified USP28, Ub-rhodamine cleavage fluorescence, 30 min
* hit, by the source's call; i = inactive; nt = not tested or not shown. Compounds with a hit are over-represented: about 13% of the library has one in this group of screens. Cut-off read from the data, not from the text of the source: active = inhibition above about 30%; inactive = the rest.

SMILES	USP8 inh	USP17 block	USP30 block	OTUD3 block	USP28 inh
Cc1[nH]c(C)c(S(=O)(=O)NC2CCCCC2)c1C(=O)N1CCCC1	5	1	-7	6	3
CCOc1ccccc1NC(=O)c1cc(S(=O)(=O)N2CCCCC2)ccc1F	16	29	29	9	28
COc1ccc(Cl)cc1NC(=O)C1C2C(=O)N(c3ccc4c(c3)OCO4)C(=O)C2C2c3ccccc3C=CN12 (configuration not stated)	30	-56	i	-57	-11
COC(=O)c1ccc2c(=O)n(CCCCCC(=O)N3CCN(c4ccccc4OC)CC3)c(=O)[nH]c2c1	0	-7	-26	-10	-7
Cc1cccc(OCC(=O)Oc2ccc(-n3cnnn3)cc2)c1C	-2	0	-2	2	1
O=C(CCc1nc2ccccc2[nH]1)Nc1ccc2c(c1)OCCO2	0	27	nt	-8	nt
Fc1cccc(Cc2nc(-c3ccc4nncn4c3)no2)c1	0	-3	nt	-5	nt
COCCCNC(=O)c1ccc(Cn2c(=O)c3ccccc3n(CC(=O)Nc3ccc(OC)cc3OC)c2=O)cc1	11	75*	nt	5	nt
CCOC(=O)C(CC)Sc1nc(N)c(NC(=O)c2ccco2)c(=O)[nH]1 (configuration not stated)	-293	-32	-70	-14	-23
COc1cc(/C=C(/C(=O)O)c2ccc(-c3ccccc3)cc2)cc(OC)c1OC	-6	38*	-47	-11	-17
CC1Cc2ccccc2N1C(=O)COC(=O)c1ccc2ccccc2n1 (configuration not stated)	-4	-6	-6	-4	11
Cc1cc(C(=O)C(=O)Nc2cccc(Cl)c2)c(C)n1-c1ccc(F)cc1	-110	-13	1	1	1
C[C@H]1C(=O)N(C)[C@@H]2CCN(S(=O)(=O)c3ccco3)[C@@H]2C(=O)N1C	20	11	14	12	8
CCCCN1CCN(c2ccc3c(c2)OCO3)C1=O	22	10	12	15	37*
Cc1ccccc1NC(=O)CCc1cccc2[nH]ccc12	20	14	8	12	-1
CN(C)S(=O)(=O)c1cccc(COc2ccc(C#N)cc2)c1	1	7	19	16	12
O=C(NC1CC1)c1cc(-c2cccnc2)n(-c2ccccc2)n1	16	16	31*	12	16
CC(=O)/C=C/C1(O)C(C)=CC(=O)CC1(C)C (configuration not stated)	-5	11	33*	9	6
CC(C(=O)NCc1noc(-c2ccccc2)n1)c1ccccc1 (configuration not stated)	-7	nt	-10	-4	-12
Cc1ccc(OCCCn2c(CNC(=O)c3ccco3)nc3ccccc32)cc1	41*	17	25	10	19
CC(C)N1CC[C@@H]2[C@H]1C(=O)NC[C@H](CCC(=O)N1CCCC1)N2C	12	-56	21	8	34*
CCN1CCN(C2(CNC(=O)c3ccccc3Cl)CCCCC2)CC1	10	7	10	8	4
Cc1ccc(CN2C[C@H]3C[C@H](C(=O)NCC4CC4)[C@@H](C2)O3)cc1	1	-8	nt	-1	nt
Cc1cccc(OCC(=O)Nc2ccc3c(c2)NC(=O)C(C)O3)c1 (configuration not stated)	35*	18	18	5	19
Cc1cccc(NC(=O)Cn2c(-c3cnccn3)nc(C)c(C)c2=O)c1C	-100	38*	76*	-1	-1
SMILES	USP8 inh	USP17 block	USP30 block	OTUD3 block	USP28 inh
O=C1N(Cc2ccc(F)cc2)CCN1c1ccc2c(c1)CCC2	12	27	31*	27	52*
COc1cccc(/C=C/c2nc(C#N)c(N3CCN(C(=O)c4ccc(F)cc4)CC3)o2)c1	0	-10	5	-5	-8
NC(=O)c1cccc(NC(=O)c2cc(Cl)c3c(c2)OCO3)c1	-1	-12	-11	-9	48*
COc1ccccc1CNC(=O)C1CCCN(S(=O)(=O)Cc2ccccc2Cl)C1 (configuration not stated)	23	11	27	18	13
Cc1ccc(C2c3c(-c4ccccc4O)n[nH]c3C(=O)N2Cc2ccco2)cc1 (configuration not stated)	58*	44*	46*	-3	65*
COc1cc(CCNC(=O)Cc2cccc(Br)c2)ccc1OCc1ccccc1	14	23	48*	24	24
Cc1ccc(CN2CCCn3nc(C(=O)NCc4ccc(F)cc4)cc3C2=O)cc1	-3	38*	56*	8	13
CC1Cc2cc(S(=O)(=O)NCCN3CCCCCC3)ccc2N1C(=O)C1CC1 (configuration not stated)	-2	2	5	-3	39*
CN1CCN(C2=NCCN2S(=O)(=O)c2ccc(Cl)cc2)CC1	2	-2	1	1	2
Nc1cc2nc3ccccc3oc-2cc1=O	-9	45*	-60	-2	6
O=C1Nc2cc(C(=O)N3CCCC3)ccc2NC1CS(=O)(=O)Cc1ccc(F)cc1Cl (configuration not stated)	35*	-13	-260	-43	-49
c1ccc(-c2cc3c(N4CCN(C5CCCCC5)CC4)nccn3n2)cc1	-11	-1	-16	-11	-2
COc1ccc(S(=O)(=O)c2nnn(-c3ccc(C)cc3)c2C)cc1	-61	-26	-20	12	14
COc1cc(CO)ccc1OCc1nc2ccccc2nc1C	-9	-6	-29	0	0
COc1ccc(NC(=O)Cn2c(=O)n(C3CCCC3)c(=O)c3cc(OC)c(OC)cc32)cc1OC	24	39*	17	24	14
Cn1c(SCc2nc3ccccc3c(=O)[nH]2)nc2ccccc21	34*	-4	-84	-19	-3
O=C(Nc1ccc(S(=O)(=O)N2CCCCC2c2cccnc2)cc1)c1ccc2c(c1)OCO2 (configuration not stated)	21	30	44*	10	41*
COc1ccc(OC)c(-c2cc(C(=O)Nc3c(C)nn(Cc4ccccc4)c3C)no2)c1	3	3	-72	0	80*
O=C(NCc1ccccc1)c1cccc(-c2cnc(NC3CCCCC3)nc2)c1	0	-1	2	-2	-7
COc1ccc(N2C(=O)[C@@H]3[C@H]4c5ccccc5C=CN4C(C(=O)Nc4ccc5c(c4)OCO5)[C@@H]3C2=O)cc1 (some centres not stated)	87*	64*	-164	-35	-4
CCN1CCN(c2ccc(-c3ccc(C)c(S(=O)(=O)N4CCCC4)c3)nn2)CC1	2	-1	2	2	4
